Test results: the supplement of paper PMC7156485
± gives the standard deviation of the averaged measurements.

Tests used:
Settings in all cases: concentration: 10 µM; 24 h
HCC1569 [1] = experiment: cell number relative to DMSO (% of DMSO); higher = more cells (less growth inhibition / toxicity)
In short: (§1)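 Compounds were applied at 10 µM for 24 h at 37 °C, in triplicate, to HCC1569 and TDF cells. The cells were then fixed and stained for H1.0, and nuclei were counterstained with DAPI. Nuclear H1.0 intensity or cell number is reported relative to the plate control as a percent, taking the median of replicates. Smoothing for positional effects was applied to HCC1569 values only.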

TDF [2] = experiment: as above
In short: as §1

TDF [3] = experiment: H1.0 immunofluorescence intensity relative to DMSO (% of DMSO); higher = stronger H1.0 induction, active = 120 or more
In short: as §1

HCC1569 [4] = experiment: H1.0 immunofluorescence intensity relative to DMSO (% of DMSO); higher = stronger H1.0 induction, active = 140 or more
In short: as §1
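Wherever H1.0 immunofluorescence intensity relative to DMSO is given: TDF is a line of transformed human dermal fibroblasts of mesenchymal origin.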
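Wherever cell number relative to DMSO is given: TDF denotes transformed human dermal fibroblasts of mesenchymal origin.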

With `N#Cc1ccc(C(c2ccc(C#N)cc2)n2cncn2)cc1` [Letrozole] the cell number (HCC1569 [1]) was 100, the cell number (TDF [2]) was 103 and the H1.0 immunofluorescence intensity (TDF [3]) was 96.8 (inactive). The H1.0 immunofluorescence intensity (HCC1569 [4]) was 102 (inactive).

In the case of `CCCCCC(O)C=CC=CCC=CCC=CCCCC(=O)O` (configuration not stated), the cell number (HCC1569 [1]) is reported as 103, the cell number (TDF [2]) is reported as 100 and the H1.0 immunofluorescence intensity (TDF [3]) is reported as 96.7 (inactive). The H1.0 immunofluorescence intensity (HCC1569 [4]) was 99.7 (inactive).

For `Nc1nc(OCc2ccccc2)c2[nH]cnc2n1` [O6-benzylguanine], the cell number (HCC1569 [1]) was 102, the cell number (TDF [2]) was 96.6 and the H1.0 immunofluorescence intensity (TDF [3]) was 101 (inactive). For the same compound, the H1.0 immunofluorescence intensity (HCC1569 [4]) was 95.8 (inactive).

With `Br.C=CCN1CCc2c(cc(O)c(O)c2Cl)C(c2ccccc2)C1` (racemic) the cell number (HCC1569 [1]) was 94.1, the cell number (TDF [2]) was 79.4 and the H1.0 immunofluorescence intensity (TDF [3]) was 96.2 (inactive). The H1.0 immunofluorescence intensity (HCC1569 [4]) was 107 (inactive).

`CN1c2cc3c(cc2N=C(c2ccc(C(=O)O)cc2)c2ccccc21)C(C)(C)CCC3(C)C` was tested, and the cell number (HCC1569 [1]) was 77, the cell number (TDF [2]) was 88.5 and the H1.0 immunofluorescence intensity (TDF [3]) was 93.8 (inactive). The H1.0 immunofluorescence intensity (HCC1569 [4]) was 112 (inactive).

In the case of `CCC=CCC=CCC=CCC=CCC=CCCCCCC(=O)O` [Docosapentaenoic acid], the cell number (HCC1569 [1]) is reported as 100.4 ± 0.68, the cell number (TDF [2]) is reported as 97.7 ± 1.7 and the H1.0 immunofluorescence intensity (TDF [3]) is reported as 101 (inactive). For the same compound, the H1.0 immunofluorescence intensity (HCC1569 [4]) was 103 (inactive).

`CCn1cc(C(=O)O)c(=O)c2cc(F)c(N3CCNCC3)cc21` [Norfloxacin] was tested, and the cell number (HCC1569 [1]) was 100, the cell number (TDF [2]) was 108 and the H1.0 immunofluorescence intensity (TDF [3]) was 105 (inactive). The H1.0 immunofluorescence intensity (HCC1569 [4]) was 101 (inactive).

`COC(=O)C1=COC(C)C2CN3CCc4c([nH]c5ccccc45)C3CC12` (configuration not stated) [Teterahydroalstonine] was tested, and the cell number (HCC1569 [1]) was 102, the cell number (TDF [2]) was 104 and the H1.0 immunofluorescence intensity (TDF [3]) was 98.8 (inactive). For the same compound, the H1.0 immunofluorescence intensity (HCC1569 [4]) was 88 (inactive).

In the case of `Nc1ccc(CCNc2ncnc3c2ncn3C2OC(CO)C(O)C2O)cc1` (configuration not stated) [N6-2-(4-Aminophenyl)ethyladenosine], the cell number (HCC1569 [1]) is reported as 101, the cell number (TDF [2]) is reported as 109 and the H1.0 immunofluorescence intensity (TDF [3]) is reported as 85.9 (inactive). The H1.0 immunofluorescence intensity (HCC1569 [4]) was 94 (inactive).

`C=C1C(=CC=C2CCCC3(C)C2CCC3C(C)CCCC(C)(C)O)CC(O)CC1O` (configuration not stated) [1,25-Dihydroxyvitamin D3] was tested, and the cell number (HCC1569 [1]) was 104, the cell number (TDF [2]) was 106 and the H1.0 immunofluorescence intensity (TDF [3]) was 95.2 (inactive). For the same compound, the H1.0 immunofluorescence intensity (HCC1569 [4]) was 98.6 (inactive).

In the case of `Cl.NCCCC(N)(C(=O)O)C(F)F` (racemic) [DL-alpha-Difluoromethylornithine hydrochloride], the cell number (HCC1569 [1]) is reported as 98.5, the cell number (TDF [2]) is reported as 111 and the H1.0 immunofluorescence intensity (TDF [3]) is reported as 94.3 (inactive). For the same compound, the H1.0 immunofluorescence intensity (HCC1569 [4]) was 92.7 (inactive).

For `CCC(C)SSc1ncc[nH]1` (configuration not stated) [2-(sec-butyldisulfanyl)-1H-imidazole], the cell number (HCC1569 [1]) was 83.7, the cell number (TDF [2]) was 105 and the H1.0 immunofluorescence intensity (TDF [3]) was 87.7 (inactive). For the same compound, the H1.0 immunofluorescence intensity (HCC1569 [4]) was 107 (inactive).

With `CC1CCC2(C(=O)O)CCC3(C)C(=CCC4C5(C)CC(O)C(O)C(C)(CO)C5CCC43C)C2C1C` (configuration not stated) [Asiatic acid] the cell number (HCC1569 [1]) was 104, the cell number (TDF [2]) was 99.6 and the H1.0 immunofluorescence intensity (TDF [3]) was 101 (inactive). For the same compound, the H1.0 immunofluorescence intensity (HCC1569 [4]) was 94.7 (inactive).

`Cl.Nc1c2c(nc3ccccc13)CCCC2` [9-Amino-1,2,3,4-tetrahydroacridine hydrochloride] was tested, and the cell number (HCC1569 [1]) was 105, the cell number (TDF [2]) was 103 and the H1.0 immunofluorescence intensity (TDF [3]) was 94.8 (inactive). The H1.0 immunofluorescence intensity (HCC1569 [4]) was 94.2 (inactive).

For `c1cc(-c2cnn3cc(-c4ccc(OCCN5CCCCC5)cc4)cnc23)ccn1` [AMPK Inhibitor,                  Compound C], the cell number (HCC1569 [1]) was 102, the cell number (TDF [2]) was 102 and the H1.0 immunofluorescence intensity (TDF [3]) was 85.8 (inactive). For the same compound, the H1.0 immunofluorescence intensity (HCC1569 [4]) was 106 (inactive).

`COc1ccc(C(=O)NCc2ccc(OCCN(C)C)cc2)cc1OC` [Itopride] was tested, and the cell number (HCC1569 [1]) was 101, the cell number (TDF [2]) was 104 and the H1.0 immunofluorescence intensity (TDF [3]) was 92 (inactive). For the same compound, the H1.0 immunofluorescence intensity (HCC1569 [4]) was 118 (inactive).

For `CC(C)(C)C(=O)Oc1ccc(S(=O)(=O)Nc2ccccc2C(=O)NCC(=O)[O-])cc1.O.[Na+]`, the cell number (HCC1569 [1]) was 101, the cell number (TDF [2]) was 98.8 and the H1.0 immunofluorescence intensity (TDF [3]) was 87.6 (inactive). For the same compound, the H1.0 immunofluorescence intensity (HCC1569 [4]) was 108 (inactive).

In the case of `COC(=O)C1=C(C)NC(C)=C(C(=O)OCCN(C)Cc2ccccc2)C1c1cccc([N+](=O)[O-])c1.Cl` (configuration not stated) [Nicardipine.HCl], the cell number (HCC1569 [1]) is reported as 96.8, the cell number (TDF [2]) is reported as 100 and the H1.0 immunofluorescence intensity (TDF [3]) is reported as 98.7 (inactive). The H1.0 immunofluorescence intensity (HCC1569 [4]) was 107 (inactive).

With `COc1ccc(C2CC(c3ccccc3)=NN2c2ccc(S(N)(=O)=O)cc2)cc1` (configuration not stated) the cell number (HCC1569 [1]) was 95.8, the cell number (TDF [2]) was 97.9 and the H1.0 immunofluorescence intensity (TDF [3]) was 91.3 (inactive). For the same compound, the H1.0 immunofluorescence intensity (HCC1569 [4]) was 114 (inactive).

In the case of `CC(C)C(CO)Nc1nc(Nc2cc(N)cc(Cl)c2)c2ncn(C(C)C)c2n1` (configuration not stated) [Aminopurvalanol A], the cell number (HCC1569 [1]) is reported as 65.5, the cell number (TDF [2]) is reported as 83.4 and the H1.0 immunofluorescence intensity (TDF [3]) is reported as 97.4 (inactive). For the same compound, the H1.0 immunofluorescence intensity (HCC1569 [4]) was 145 (active).

For `CC(=O)ONC1=c2ccccc2=NC1=C1C(=O)Nc2cc(Br)ccc21`, the cell number (HCC1569 [1]) was 55.8, the cell number (TDF [2]) was 51.1 and the H1.0 immunofluorescence intensity (TDF [3]) was 116 (inactive). The H1.0 immunofluorescence intensity (HCC1569 [4]) was 188 (active).

For `CCN(CC)CCNC(=O)c1ccc(NC(C)=O)cc1.Cl` [N-Acetylprocainamide hydrochloride], the cell number (HCC1569 [1]) was 104, the cell number (TDF [2]) was 110 and the H1.0 immunofluorescence intensity (TDF [3]) was 105 (inactive). For the same compound, the H1.0 immunofluorescence intensity (HCC1569 [4]) was 116 (inactive).

`COc1ccc(C2CC(=O)c3c(O)cc(O)cc3O2)cc1O` (configuration not stated) [Hesperitine] was tested, and the cell number (HCC1569 [1]) was 98.4, the cell number (TDF [2]) was 101 and the H1.0 immunofluorescence intensity (TDF [3]) was 98.1 (inactive). For the same compound, the H1.0 immunofluorescence intensity (HCC1569 [4]) was 92.8 (inactive).
